# Sm TGR inh = S. mansoni TGR enzyme inhibition. 3% of 360,000 active. Q962Y6. Potency, µM (highest dose often 114 µM), for inactives: at the top dose activity change, negative = inhibition, usual class: inhibitors. AID 485364. purified TGR, DTNB reduction, TNB absorbance 405 nm; further: on the % scale 0 is the no-effect control and ±100 the full control effect; nearly all actives have a fitted effect of over 60% in size
#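 TGR 20 nM + NADPH 100 uM (dispensed conc.), cpd preinc 15 min RT; start with NADPH (500 uM addition) then DTNB (15 mM addition). Kinetic TNB absorbance, 405 nm filter. Four-parameter Hill fit across titration.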
# Tb PYK inh = T. brucei pyruvate kinase inhibition; 0.12% of 410,000 active; Potency, µM (highest dose often 76.8 µM), inactives show top-dose activity, negative = inhibition, actives largely listed as inhibitors; TbPYK enzyme, Kinase-Glo Plus ATP luminescence, 45 min; further: on the % scale 0 is the no-effect control and ±100 the full control effect; nearly all actives have a fitted effect of over 50% in size
#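 Glycolytic pyruvate kinase of T. brucei was incubated with substrate, test compound and 130 uM ADP for 45 minutes at room temperature. Luminescent Kinase-Glo Plus signal was measured after 10 minutes.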
# RE007 growth inh = less growth of the S. pombe RE007 Vpr strain | S. pombe RE007 Vpr strain, BacTiter-Glo ATP luminescence, 24 h | Potency, µM (doses to about 92.2 µM), without a hit: at the top dose activity change, negative = less growth, hits mostly inhibitors | 0.21% of 360,000 active; active means well fitted falling curve with a large enough effect; inconclusive means small, poorly fitted or top-dose-only effect; inactive means no such curve, though single readings can be large or run the other way; further: on the % scale 0 is the no-effect control and ±100 the full control effect; nearly all actives have a fitted effect of over 50% in size
#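 Fission yeast strain RE007, carrying one chromosomally integrated HIV-1 vpr copy, was seeded at OD 0.01 in PMG+AL medium with 23 nL pinned compound. After 24 h at 30 °C and 99% humidity, viability was read by BacTiter-Glo luminescence.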
# LmPK inhibitor = LmPK (Leishmania mexicana) enzyme inhibition; Q27686; purified LmPK, Kinase-Glo ATP luminescence, 1 h; Potency, µM (series often up to 57.5 µM), without a hit: at the top dose activity change, negative = inhibition, most hits filed as inhibitors; 0.37% of 290,000 active; AID 1721; further: on the % scale 0 is the no-effect control and ±100 the full control effect
# Target sequence (Q27686 whole entry, looked up): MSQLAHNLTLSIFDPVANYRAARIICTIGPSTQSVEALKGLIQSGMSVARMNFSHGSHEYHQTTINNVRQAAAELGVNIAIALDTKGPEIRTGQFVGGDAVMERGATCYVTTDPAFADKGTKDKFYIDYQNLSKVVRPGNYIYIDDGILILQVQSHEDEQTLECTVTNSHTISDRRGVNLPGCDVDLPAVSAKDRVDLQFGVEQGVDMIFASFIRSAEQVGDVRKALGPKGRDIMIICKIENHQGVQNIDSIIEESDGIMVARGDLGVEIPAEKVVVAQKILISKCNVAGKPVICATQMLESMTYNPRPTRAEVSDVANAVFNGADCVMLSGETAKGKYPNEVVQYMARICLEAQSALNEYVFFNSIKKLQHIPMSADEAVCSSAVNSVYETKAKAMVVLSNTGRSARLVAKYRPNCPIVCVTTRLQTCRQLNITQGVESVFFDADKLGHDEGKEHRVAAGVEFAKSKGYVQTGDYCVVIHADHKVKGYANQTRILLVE
#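 Pyruvate kinase activity monitored as ATP production (luciferase luminescence). Conditions: 0.1 nM enzyme, 0.5 mM PEP, 0.1 mM ADP, 1 h, RT; normalized against uninhibited and no-enzyme wells.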
# SARS PLP yeast = inhibitors of SARS-CoV papain-like protease in yeast | 0.19% of 330,000 active | Potency, µM (titrated, usually from 32.9 µM), without a hit: at the highest dose activity, positive = growth rescue, most hits filed as activators | AID 485353 | S. cerevisiae expressing SARS-CoV PLpro, growth rescue; calls by dose curve; further: 0% is about no effect; nearly all actives have a fitted effect of over 55% in size
# NS1 inh = inhibitors of influenza NS1 protein function. 0.4% of 270,000 active. AID 2326. Potency, µM (titrated, usually from 46.1 µM), for the others: top-dose activity, positive = more growth; calls by dose curve; further: actives are rising curves; nearly all actives have a fitted effect of over 50% in size
#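 Recovery from NS1-induced slow growth read by OD600 in budding yeast switched to galactose assay medium (pH 6.0, -URA) at 1:100 dilution. Compound 23 nl per well; the matching strain lacking NS1 serves as control.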
# Starred values were filed as active, the others as inactive; ? = inconclusive; . = not tested or not shown; ! = not active in a repeat; [ ] = dose if it differs, or a comment. Only some compounds are listed: those with a hit (about 3.3% of all), similar ones and a draw of the others. Unless noted, the call rests on the fitted dose curve; in most records, active means well fitted curve in the direction sought with a large enough effect; inconclusive means small, poorly fitted or top-dose-only effect, or another doubt; inactive means no such curve, though single readings can be large; an effect the other way counts as inactive or inconclusive. Potency means the concentration at half of the fitted maximal effect.
SMILES,Sm TGR inh,Tb PYK inh,RE007 growth inh,LmPK inhibitor,SARS PLP yeast,NS1 inh
O=C(Nc1ccc(F)cc1)c1ccc(C(=O)N2CCCC(O)C2)cc1 (stereo not drawn),3.98µM*,-4.3%,9.9%,.,7.8%,.
CCOc1ccc2ncc3c(-c4cccc(OC)c4)nn(-c4ccccc4)c3c2c1,-8.3%,-8.1%,.,.,.,.
COC(=O)c1c(NC(=O)c2ccco2)sc2c1CCN(C(C)C)C2,-32.6%,-4.8%,-0.1%,3.6%,-1.7%,-1.0%
Cc1ccc(/C=C2\C(=O)NC(=S)N(c3cccc(F)c3)C2=O)o1,0.708µM*,?,-5.5%,-4.3%,?,?
CN1CCN(c2ccc(/C=C3\C(=O)NC(=S)N(c4cccc(Br)c4)C3=O)o2)CC1,-5.2%,-13.5%,?,-4.9%,6.1%,-7.7%
CC1(C)CC(=O)C2=C(C1)N(Cc1ccco1)C(=O)C2(NC(=O)c1cccnc1)C(F)(F)F (stereo not drawn),20µM*,-14.3%,-7.0%,2.2%,2.8%,4.5%
Cc1cccc(NC(c2cccc(Cl)c2)c2ccc3cccnc3c2O)n1 (stereo not drawn),4.47µM*,19.9%,.,.,.,.
CCc1ccc(-n2nc(C)c3c(C)cc(=O)n(CC(=O)Nc4ccc(C(C)=O)cc4)c32)cc1,2.7%,3.4%,.,.,.,.
O=C1C(Cl)=C(N2CCN(c3ccccc3[N+](=O)[O-])CC2)C(=O)c2ccccc21,1.58µM*,-5.7%,-24.9%,-18.4%,-11.5%,0.6%
CCOC(=O)c1sc(N)c(C(=O)OCC)c1COC(=O)C1CC(=O)N(Cc2ccco2)C1 (stereo not drawn),39.8µM*,-4.9%,1.7%,-0.8%,4.6%,-10.9%
CC(C)(N)C(=O)N[C@@H]1C(=O)N2[C@@H]1SC(C)(C)[C@H]2C(=O)O,.,.,.,.,.,-6.2%
O=[N+]([O-])c1cc(S(=O)(=O)C(F)(F)F)ccc1Sc1nc2ccccc2s1,14.1µM*,-13.3%,17.1%,-0.2%,-32.2%,-120.7%
Cc1cc(=O)[nH]c(SCC(=O)c2ccc(O)c(O)c2)n1,17.8µM*,-4.3%,3.6%,16.5%,-13.9%,-20.5%
NC(=O)c1ccc[n+]([C@@H]2O[C@H](COP(=O)([O-])OP(=O)(O)OC[C@H]3O[C@@H](n4cnc5c(N)ncnc54)[C@@H](O)[C@@H]3O)[C@@H](O)[C@@H]2O)c1,.,1.7%[33.2 µM],.,.,.,.
COc1ccc(C[C@@H]2CN3C(=NC[C@@H]3C)N2C[C@H](C)NC(=O)CCC2CCCCC2)cc1,25.1µM*,-2.5%,0.9%,-6.6%,-0.9%,-0.3%
COc1ccc(/C=C/c2ccccc2)cc1[C@H]1[C@@H]2C=CCC[C@@]2(C)C(=O)N1Cc1ccccc1,28.2µM*,1.6%,-8.5%,-6.2%,-2.1%,?
Cc1c(Br)c(O)c(Br)c(O)c1/C=N/n1c(-c2ccccc2)n[nH]c1=S,35.5µM*,?,7.0%,-23.7%,-2.5%,7.7%
C[n+]1c(/C=C\c2ccc(O)c3ncccc23)[se]c2ccccc21,.,.,.,.,.,2.1%
CC[n+]1c(/C=C2/C=C(C)CC(C)C2)sc2ccccc21 (stereo not drawn),39.8µM*,?,-22.0%,-0.1%,0.7%,.
CCOC(=O)c1c(NC(=O)CCl)sc(CN(C)C)c1-c1ccccc1,15.8µM*,-15.1%,9.3%,5.0%,2.0%,.
COC(=O)C1CN(C#N)N(c2ccc(Cl)cc2)C12c1ccccc1-c1ccccc12 (stereo not drawn),5.62µM*,-15.7%,18.2%,0.7%,-81.1%,29.9%
COc1cccc(-n2c(=O)c3c(C)c(C)sc3n(CC(=O)Nc3ccccc3OC)c2=O)c1,13.1%,1.1%,.,.,.,.
COC(=O)C1=C(C)NC(=O)/C1=C\c1ccco1,25.1µM*,-8.5%,?,2.0%,-5.2%,-18.1%
Cc1ccc(N2C(=O)C3C(C2=O)N2C(c4cccs4)C4C(=O)N(c5ccc(C)cc5)C(=O)C4N2C3c2cccs2)cc1 (stereo not drawn),-3.5%,1.4%,18.6%,0.0%,15.6%,2.51µM*
COc1cc(C(=O)OCC(=O)Nc2ccc(N3CCOCC3)cc2)ccc1OCC(C)C,50.1µM*,-0.2%,-1.7%,.,.,.
SMILES,Sm TGR inh,Tb PYK inh,RE007 growth inh,LmPK inhibitor,SARS PLP yeast,NS1 inh
CCOc1ccccc1C(=O)Nc1ccc(S(=O)(=O)Nc2nccc(C)n2)cc1,31.6µM*,2.3%,-1.4%,-5.9%,-2.7%,13.1%
NC1=C(Br)C(=O)c2ccccc2C1=O,?,-5.8%,11.2µM*,-29.4%,-5.7%,-49.0%
C/C(CCc1oc2ccc(Cl)cc2c1-c1ccc(C)o1)=N\O,25.1µM*,-9.0%,-26.3%,-7.9%,-14.7%,-21.4%
Cc1ccc(CSc2nc3ccccc3c(=O)n2Cc2ccco2)cc1,?,-17.0%,-11.6%,1.7%,-13.8%,3.2%
Cc1[nH][nH]c(=O)c1C(c1ccc(-c2ccc(Cl)c(C(=O)O)c2)o1)c1c(C)[nH][nH]c1=O,15.8µM*,-16.5%,-27.9%,0.2%,0.7%,3.2%
O=C(Nc1ccc(Cl)cc1Cl)c1cc(S(=O)(=O)N2CCC3(CC2)OCCO3)ccc1F,0.0%,-3.8%,.,.,.,.
CCCCN(CC)CCCNC(=O)c1cn(CC(C)C)c(=O)c2c1c1ccccc1n2C,31.6µM*!,-4.9%,-6.9%,3.1%,-1.1%,-3.7%
COC1=C(C(=O)O)N2C(=O)[C@@H](NC(=O)C(N)C3C=CCC=C3)[C@H]2SC1 (stereo partly drawn),.,3.9%,.,.,.,.
COc1ccc(S(=O)(=O)N2CN(Cc3ccco3)c3nc4ccccc4nc32)cc1,11.2µM*,-4.6%,6.6%,-0.1%,-1.9%,?
CCN(CC)S(=O)(=O)c1ccc2c(c1)NC(=O)C1CCCN21 (stereo not drawn),?,2.3%,-8.0%,0.6%,4.7%,6.9%
CCC(=O)N(CCC(c1ccccc1)c1ccco1)Cc1cccs1 (stereo not drawn),14.1µM*,-10.1%,-7.1%,-3.6%,-0.5%,6.8%
O/N=C/c1cc(Br)ccc1OCc1ccc(F)cc1,.,1.9%,35.5µM*,.,.,.
COc1cccc(/C(O)=C2/C(=O)C(=O)N(CCN3CCOCC3)C2c2cccnc2)c1 (stereo not drawn),22.4µM*,0.7%,5.8%,11.8%,16.6%,-1.5%
Cc1ccc(C(=O)N(c2ccc(C)cc2)S(=O)(=O)c2ccc(Cl)cc2)cc1,-2.0%,3.4%,.,.,.,.
Cc1cc(-n2c(C)cc(C(=O)CN3C(=O)C(=O)N(C)C3=O)c2C)no1,.,1.8%,20.1%,.,-3.7%,.
CCOC(=O)N1CCN(Cc2ccc3ccccc3c2)CC1,-25.1%,17.5%,-11.3%,0.9%,9.8%,-1.9%
CC(C)C[C@H](N)c1nnc(S(=O)(=O)Cc2ccc(F)cc2)o1,1µM*,3.6%,-27.9%,5.2%,-17.0%,-63.4%
Cc1noc(Cn2c(=O)c3cc4c(cc3n(CC(=O)Nc3ccccc3F)c2=O)OCO4)n1,7.4%,1.9%,.,.,.,.
CN(C)CCCN(C(=O)CCSc1ccccc1)c1nc2cc3c(cc2s1)OCO3,?,-5.7%,5.0%,9.7%,-6.2%,.
O=C(CN1CCN(c2ccc(O)cc2)CC1)Nc1ccccc1C(=O)NCCc1ccccc1,39.8µM*,28.2µM*,-7.6%,.,-2.1%,.
N=c1ccn2c(n1)O[C@H]1[C@@H](O)[C@@H](CO)O[C@H]12,.,.,.,.,.,-4.8%
Cc1cc(C(=O)NCc2ccco2)c2ccccc2n1,44.0%,-1.6%,-10.6%,-3.2%,1.2%,5.2%
CCCCOc1ccc(C2OC34CCCCC3C(C#N)(C#N)C2(C#N)C(=N)O4)cc1 (stereo not drawn),?,-11.1%,12.0%,-0.5%,0.9%,-1.2%
CC(C)(C)C(=O)NC(=S)NCc1ccccc1,39.8µM*,2.8%,-16.2%,1.4%,-12.1%,15.1%
O=C(NCCCCCCNC(=O)OCc1ccccc1)OCc1ccccc1,.,-1.1%,-11.5%,.,.,.

# Source: PubChem BioAssay (National Center for Advancing Translational Sciences (NCATS))
